# Measured values as given in PubChem BioAssay AID720624 (Broad Institute, 2013).
# Measured potencies and affinities stand elsewhere. Inconclusive results are not listed. The source made the active and inactive calls.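 How the source made its calls: active means viability loss with half-maximal concentration at most twice the top valid dose, at 8, 24 and 48 hours; inconclusive means timepoint results disagree; inactive means inactive at all three timepoints.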
# Test: SNB-75 astrocytoma cell viability loss, late-stage follow-up, mechanism study for HRAS target identification, CellTiter-Glo ATP luminescence, several timepoints, dry powder (AID 720624)
compound,measurement,value
Cc1onc(C(=O)N2CCN(C(c3ccncc3)c3ccncc3)CC2)c1[N+](=O)[O-],outcome,inactive
